# Measured values reported in PubChem BioAssay (EPA / NIEHS).
# Where “and” joins values, the source holds several entries; their conditions need not be identical. Equal entries are not always repeated. A structure can be active in one record and inactive in another. Calls of active or inactive are those of the source. How the source made its calls: active means hit-call score of the fitted dose curve at least 0.9, where 1 is the maximum; inactive means score below 0.9.
# Columns and labels:
# [1] = read-out: Transforming growth factor beta 1 (TGFb1), TGFB1 (gene 7040); assay: BSK_KF3CT_TGFb1: BioMAP Diversity Plus: KF3CT Assay for Transforming growth factor beta 1 (TGFb1) Biomarker Activity (AID 2283072); conditions: primary human keratinocytes with fibroblasts; actives raise or lower the signal
# In short: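 Read-out: ELISA for TGF-b1 in keratinocyte/foreskin fibroblast human skin co-culture, 24 h after dosing; bidirectional curve fit vs DMSO baseline; gain or loss of signal scored.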
# [2] = read-out: C-C motif chemokine 2 (Homo sapiens) (UniProt P13500); assay: BSK_KF3CT_MCP1: BioMAP Diversity Plus: KF3CT Assay for Monocyte Chemoattractant Protein 1 (MCP1/CCL2) Biomarker Activity (AID 2283073); conditions: primary human keratinocytes with fibroblasts; actives raise or lower the signal
# In short: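 Human keratinocyte plus foreskin fibroblast primary co-culture exposed to chemical for 24 h. MCP-1 levels measured by ELISA. Bidirectional curve fitting relative to DMSO negative control as baseline.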
# [3] = read-out: Matrix Metallopeptidase 9 (MMP9), MMP9 (gene 4318); assay: BSK_KF3CT_MMP9: BioMAP Diversity Plus: KF3CT Assay for Matrix Metallopeptidase 9 (MMP9) Biomarker Activity (AID 2283074); conditions: primary human keratinocytes with fibroblasts; actives raise or lower the signal;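 on AC50: MMP9 protein level quantified by ELISA in the co-culture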
# In short: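 ELISA read-out of MMP-9 at 24 h post-dosing in a co-culture of human skin keratinocytes and foreskin fibroblasts. Gain or loss of signal was fitted in both directions against DMSO.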
# [4] = read-out: urokinase plasminogen activator (uPA), PLAU (gene 5328); assay: BSK_KF3CT_uPA: BioMAP Diversity Plus: KF3CT Assay for urokinase plasminogen activator (uPA) Biomarker Activity (AID 2283075); conditions: primary human keratinocytes with fibroblasts; actives raise or lower the signal
# In short: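 Skin co-culture (keratinocytes + foreskin fibroblasts), human primary; 24 h post-dose; uPA by ELISA; gain/loss fit vs DMSO baseline.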
# [5] = read-out: CD40, CD40 (gene 958); assay: BSK_LPS_CD40: BioMAP Diversity Plus: LPS Assay for CD40 Biomarker Activity (AID 2283076); conditions: primary human HUVEC with PBMC; actives raise or lower the signal
# In short: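 Primary human umbilical vein endothelial cells co-cultured with peripheral blood mononuclear cells, LPS-stimulated, were dosed with chemical and read 24 h later. CD40 levels were measured by ELISA and fitted bidirectionally against DMSO as negative control and baseline.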
# [6] = read-out: E-selectin (Homo sapiens) (UniProt P16581); assay: BSK_LPS_Eselectin: BioMAP Diversity Plus: LPS Assay for Eselectin Biomarker Activity (AID 2283077); conditions: primary human HUVEC with PBMC; actives raise or lower the signal
# In short: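 Human umbilical vein endothelial cells co-cultured with peripheral blood mononuclear cells under LPS stimulation; E-selectin measured by ELISA 24 h after chemical dosing. Activity fitted bidirectionally against DMSO as negative control and baseline.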
# [7] = read-out: Interleukin-8 (IL8), CXCL8 (gene 3576); assay: BSK_LPS_IL8: BioMAP Diversity Plus: LPS Assay for Interleukin-8 (IL8) Biomarker Activity (AID 2283078); conditions: primary human HUVEC with PBMC; actives raise or lower the signal
# In short: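 Human umbilical vein endothelial cells co-cultured with PBMC were stimulated with LPS; IL-8 levels were measured by ELISA 24 h after chemical dosing. Activity was fitted bidirectionally against DMSO as negative control and baseline.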
# [8] = read-out: Monocyte Chemoattractant Protein-1 (MCP1), CCL2 (gene 6347); assay: BSK_LPS_MCP1: BioMAP Diversity Plus: LPS Assay for Monocyte Chemoattractant Protein-1 (MCP1) Biomarker Activity (AID 2283081); conditions: primary human HUVEC with PBMC; actives raise or lower the signal;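 on AC50: co-culture stimulated with LPS; secreted MCP-1 protein quantified by ELISA in culture supernatant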
# In short: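 HUVEC plus PBMC co-culture (human primary cells, LPS system) exposed to test chemical for 24 h; MCP-1 measured by ELISA. Bidirectional curve fitting against DMSO baseline; parallel SRB total-protein staining flags overt cytotoxicity.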
# [9] = BSK_LPS_SRB: Viability Assessment in the BioMAP Diversity Plus: LPS Assay (AID 2283079); conditions: primary human HUVEC with PBMC;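 further: total protein by sulforhodamine B absorbance as a cytotoxicity measure; measured one day after compound addition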
# In short: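 Human umbilical vein endothelial cells co-cultured with PBMC (LPS system) were dosed for 24 h. Total protein was stained with 0.1% sulforhodamine B after 10% TCA fixation, read at 560 nm, and fitted bidirectionally against DMSO baseline.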
# [10] = read-out: Interleukin-1 alpha (IL1a), IL1A (gene 3552); assay: BSK_LPS_IL1a: BioMAP Diversity Plus: LPS Assay for Interleukin-1 alpha (IL1a) Biomarker Activity (AID 2283080); conditions: primary human HUVEC with PBMC; actives raise or lower the signal
# In short: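 Human umbilical vein endothelial cells co-cultured with peripheral blood mononuclear cells were LPS-stimulated and exposed to test chemicals for 24 h. IL-1 alpha was quantified by ELISA, with bidirectional curve fitting against DMSO as the negative control and baseline.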
# Sequence of E-selectin (Homo sapiens) (P16581 whole entry, looked up): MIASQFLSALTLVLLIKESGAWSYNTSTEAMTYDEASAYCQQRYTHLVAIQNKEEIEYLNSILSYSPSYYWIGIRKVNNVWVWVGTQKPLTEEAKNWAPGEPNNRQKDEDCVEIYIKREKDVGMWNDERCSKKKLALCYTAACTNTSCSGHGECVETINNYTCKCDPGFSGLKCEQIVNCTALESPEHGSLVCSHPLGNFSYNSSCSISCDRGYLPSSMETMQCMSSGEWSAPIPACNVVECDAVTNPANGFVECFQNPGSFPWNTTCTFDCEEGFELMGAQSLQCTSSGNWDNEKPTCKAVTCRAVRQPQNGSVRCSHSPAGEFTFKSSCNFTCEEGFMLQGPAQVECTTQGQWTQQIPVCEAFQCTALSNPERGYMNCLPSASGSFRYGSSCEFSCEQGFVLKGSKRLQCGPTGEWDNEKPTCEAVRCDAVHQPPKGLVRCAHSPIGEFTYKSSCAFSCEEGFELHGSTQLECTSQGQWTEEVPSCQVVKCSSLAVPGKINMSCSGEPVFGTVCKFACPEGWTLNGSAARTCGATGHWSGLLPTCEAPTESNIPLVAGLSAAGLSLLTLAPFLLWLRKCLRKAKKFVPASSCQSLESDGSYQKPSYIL
smiles,measurement,setting,value
CCc1ccc(C(c2ccc(CC)cc2)C(Cl)Cl)cc1,AC50,[1],20 µM (active)
same,AC50,[2],10.1 µM (active)
same,AC50,[3],11.9 µM (active)
same,outcome,[4],inactive
same,AC50,[5],14.2 µM (active)
same,outcome,[6],inactive
same,outcome,[7],inactive
same,AC50,[8],31.4 µM (active)
CCCCCCOC(=O)c1ccccc1O,AC50,[2],32.8 µM (active)
same,outcome,[2],inactive
same,outcome,[3],inactive
same,outcome,[4],inactive
same,AC50,[5],41.9 µM (active) and 24.5 µM (active)
same,AC50,[6],38.1 µM (active) and 44.8 µM (active)
same,AC50,[7],41.9 µM (active) and 38.9 µM (active)
same,AC50,[8],40.6 µM (active)
same,outcome,[8],inactive
O=C(O)C=C(C(F)(F)F)C(F)(F)F,outcome,[2],inactive
same,AC50,[3],8.2 µM (active)
same,outcome,[3],inactive
same,outcome,[4],inactive
same,AC50,[5],19.6 µM (active)
same,outcome,[5],inactive
same,outcome,[6],inactive
same,outcome,[7],inactive
same,outcome,[9],inactive
same,outcome,[8],inactive
CCCCCCC(C)OC(=O)CCCCC(=O)OC(C)CCCCCC (centres undefined),outcome,[1],inactive
same,outcome,[2],inactive
same,outcome,[3],inactive
same,outcome,[4],inactive
same,outcome,[5],inactive
same,outcome,[6],inactive
same,outcome,[7],inactive
same,outcome,[10],inactive
same,outcome,[8],inactive
Cc1ccc(S(=O)(=O)OCC(F)(F)C(F)(F)C(F)(F)C(F)(F)C(F)(F)C(F)F)cc1,outcome,[2],inactive
same,AC50,[3],10.8 µM (active)
same,outcome,[3],inactive
same,outcome,[4],inactive
same,AC50,[5],30 µM (active)
same,outcome,[5],inactive
same,outcome,[6],inactive
same,outcome,[7],inactive
same,outcome,[8],inactive
C=C(C)C(=O)OCC(F)(F)C(F)(F)C(F)(F)C(F)(F)C(F)(F)C(F)(F)C(F)(F)F,outcome,[2],inactive
same,outcome,[3],inactive
same,outcome,[4],inactive
same,outcome,[5],inactive
same,AC50,[6],0.0306 µM (active)
same,outcome,[6],inactive
same,outcome,[7],inactive
same,outcome,[10],inactive
same,outcome,[8],inactive
CCCCOCCOCCOC(=O)CCCCC(=O)OCCOCCOCCCC,outcome,[1],inactive
same,outcome,[2],inactive
same,outcome,[3],inactive
same,outcome,[4],inactive
same,outcome,[5],inactive
same,outcome,[6],inactive
same,outcome,[7],inactive
same,outcome,[9],inactive
same,outcome,[8],inactive
O=C(O)C(F)(F)C(F)(F)C(F)(F)C(F)(F)C(F)(F)C(F)(F)C(F)(F)C(F)(F)Cl,AC50,[2],49.4 µM (active) and 55.1 µM (active)
same,AC50,[3],37.5 µM (active) and 40.3 µM (active)
same,AC50,[4],47.8 µM (active) and 47.2 µM (active)
same,outcome,[5],inactive
same,AC50,[6],30 µM (active)
same,outcome,[6],inactive
same,AC50,[7],5.95 µM (active) and 40.1 µM (active)
same,AC50,[9],48.4 µM (active) and 47.2 µM (active)
same,outcome,[8],inactive
CO[Si](OC)(c1ccccc1)c1ccccc1,AC50,[1],30.1 µM (active)
same,AC50,[2],31.6 µM (active)
same,AC50,[3],31.3 µM (active)
same,AC50,[4],28.9 µM (active)
same,outcome,[5],inactive
same,outcome,[6],inactive
same,outcome,[7],inactive
same,outcome,[9],inactive
same,outcome,[8],inactive
CS(C)(=O)=O,outcome,[1],inactive
same,outcome,[2],inactive
same,outcome,[3],inactive
same,outcome,[4],inactive
same,outcome,[5],inactive
same,outcome,[6],inactive
same,outcome,[7],inactive
same,outcome,[10],inactive
same,outcome,[8],inactive
Oc1ccc(Nc2ccccc2)cc1,AC50,[1],20 µM (active)
same,outcome,[2],inactive
same,outcome,[3],inactive
same,outcome,[4],inactive
same,AC50,[5],20 µM (active)
same,outcome,[6],inactive
same,outcome,[7],inactive
same,outcome,[9],inactive
same,outcome,[10],inactive
same,outcome,[8],inactive
Nc1ccc([N+](=O)[O-])cc1O,outcome,[1],inactive
same,outcome,[2],inactive
same,outcome,[3],inactive
same,outcome,[4],inactive
same,outcome,[5],inactive
same,outcome,[6],inactive
same,outcome,[7],inactive
same,outcome,[9],inactive
same,outcome,[10],inactive
same,outcome,[8],inactive
O=P(O)(O)OCCC(F)(F)C(F)(F)C(F)(F)C(F)(F)C(F)(F)C(F)(F)F,outcome,[2],inactive
same,outcome,[3],inactive
same,outcome,[4],inactive
same,AC50,[5],0.823 µM (active)
same,outcome,[5],inactive
same,outcome,[6],inactive
same,outcome,[7],inactive
same,outcome,[10],inactive
same,outcome,[8],inactive
O=S(=O)(O)C(F)(F)C(F)(F)C(F)(F)C(F)(F)C(F)(F)C(F)(F)C(F)(F)F,outcome,[2],inactive
same,outcome,[3],inactive
same,outcome,[4],inactive
same,outcome,[5],inactive
same,outcome,[6],inactive
same,outcome,[7],inactive
same,outcome,[9],inactive
same,outcome,[10],inactive
same,outcome,[8],inactive
O=C(O)C(F)(F)C(F)(F)C(F)(F)C(F)(F)C(F)(F)C(F)(F)C(F)(F)C(F)(F)C(F)(F)C(F)(F)C(F)(F)C(F)(F)C(F)(F)F,outcome,[2],inactive
same,outcome,[3],inactive
same,outcome,[4],inactive
same,outcome,[5],inactive
same,outcome,[6],inactive
same,AC50,[7],2.24 µM (active)
same,outcome,[7],inactive
same,outcome,[10],inactive
same,outcome,[8],inactive
CCCCCCCCCCCCCCCC[N+](C)(C)Cc1ccccc1,AC50,[1],1.02 µM (active)
same,AC50,[2],3.15 µM (active)
same,AC50,[3],1.76 µM (active)
same,AC50,[4],2.39 µM (active)
same,AC50,[5],13 µM (active)
same,AC50,[6],4.01 µM (active)
same,AC50,[7],5.25 µM (active)
same,AC50,[9],5.2 µM (active)
same,AC50,[8],11.4 µM (active)
CCCCCCCOC(=O)c1ccccc1C(=O)OCCCCCCC,outcome,[1],inactive
same,outcome,[2],inactive
same,outcome,[3],inactive
same,outcome,[4],inactive
same,outcome,[5],inactive
same,outcome,[6],inactive
same,outcome,[7],inactive
same,outcome,[8],inactive
